Assay results as given in PubChem BioAssay AID1159580 (chemical genetic matrix, 2015).
Where “and” joins values, the source holds several entries; their conditions need not be identical. Equal entries are not always repeated. Screen size: about 5,500 compounds; about 2,000 (36%) were called active. About 18% were inconclusive and are not listed. Rule as the data show it: active = normalized growth mostly below about 0.91 (no sharp cut-off); inconclusive = no clear call, values can overlap the other calls; inactive = mostly above about 0.92. Some of the results follow.

Experiment: chemical genetic growth profiling, strain panel (AID 1159580);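 also: tested at 20 µM; growth read once vehicle control cultures reached saturation at 30 °C; 1 = growth at the plate median or of vehicle wells; lower values mean less growth of the strain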
Conditions: S. cerevisiae deletion strains, growth OD

CCC(=O)O[C@H]1CCC2C3CCC4=CC(=O)CC[C@]4(C)C3CC[C@@]21C (some centres not stated)
normalized growth (locus YAL013W, strain DEP1, stronger effect = lower value): 0.792 (active) | normalized growth (locus YAL021C, strain ccr4, stronger effect = lower value): 0.979 (inactive) | normalized growth (locus YAL026C, strain drs2, stronger effect = lower value): 0.959 (inactive) | normalized growth (locus YAL030W, strain snc1, stronger effect = lower value): 0.924 (active) | normalized growth (locus YBL061C, strain skt5, stronger effect = lower value): 0.866 (active) | normalized growth (locus YBR009C, strain hhf1, stronger effect = lower value): 0.883 (active) | normalized growth (locus YBR021W, strain FUR4, stronger effect = lower value): 0.782 (active) | normalized growth (locus YBR023C, strain chs3, stronger effect = lower value): 0.868 (active) | normalized growth (locus YBR171W, strain sec66, stronger effect = lower value): 0.925 (inactive) | normalized growth (locus YBR229C, strain ROT2, stronger effect = lower value): 0.969 (inactive) | normalized growth (locus YBR231C, strain swc5, stronger effect = lower value): 0.952 (inactive) | normalized growth (locus YBR279W, strain paf1, stronger effect = lower value): 0.959 (inactive) | normalized growth (locus YCL011C, strain gbp2, stronger effect = lower value): 0.843 (active) | normalized growth (locus YCL016C, strain dcc1, stronger effect = lower value): 0.905 (active) | normalized growth (locus YCL029C, strain bik1, stronger effect = lower value): 0.857 (active) | normalized growth (locus YCL069W, strain vba3, stronger effect = lower value): 0.962 (inactive) | normalized growth (locus YCR088W, strain abp1, stronger effect = lower value): 0.957 (inactive) | normalized growth (locus YDL005C, strain med2, stronger effect = lower value): 0.949 (inactive) | normalized growth (locus YDL035C, strain GPR1, stronger effect = lower value): 0.892 (inactive) | normalized growth (locus YDL040C, strain nat1, stronger effect = lower value): 0.946 (inactive) | normalized growth (locus YDL074C, strain BRE1, stronger effect = lower value): 0.76 (active) | normalized growth (locus YDL101C, strain DUN1, stronger effect = lower value): 0.95 (inactive) | normalized growth (locus YDL185W, strain tfp1, stronger effect = lower value): 1 (inactive) | normalized growth (locus YDL192W, strain arf1, stronger effect = lower value): 0.985 (inactive) | normalized growth (locus YDR001C, strain nth1, stronger effect = lower value): 0.962 (inactive) | normalized growth (locus YDR069C, strain doa4, stronger effect = lower value): 0.924 (inactive) | normalized growth (locus YDR101C, strain arx1, stronger effect = lower value): 0.957 (inactive) | normalized growth (locus YDR137W, strain rgp1, stronger effect = lower value): 0.689 (active) | normalized growth (locus YDR159W, strain sac3, stronger effect = lower value): 0.796 (active) | normalized growth (locus YDR162C, strain NBP2, stronger effect = lower value): 0.808 (active) | normalized growth (locus YDR195W, strain ref2): 0.993 (inactive) | normalized growth (locus YDR297W, strain sur2, stronger effect = lower value): 0.968 (inactive) | normalized growth (locus YDR318W, strain mcm21, stronger effect = lower value): 0.901 (active) | normalized growth (locus YDR334W, strain swr1, stronger effect = lower value): 0.952 (inactive) | normalized growth (locus YDR335W, strain msn5, stronger effect = lower value): 0.934 (inactive) | normalized growth (locus YDR388W, stronger effect = lower value): 0.981 (inactive) | normalized growth (locus YDR392W, strain spt3, stronger effect = lower value): 0.213 (active) | normalized growth (locus YDR502C, strain sam2, stronger effect = lower value): 0.919 (active) | normalized growth (locus YEL003W, strain gim4, stronger effect = lower value): 0.943 (inactive) | normalized growth (locus YEL037C, strain rad23, stronger effect = lower value): 0.96 (inactive) | normalized growth (locus YEL061C, strain CIN8 (second series), stronger effect = lower value): 0.968 (inactive) | normalized growth (locus YEL061C, strain CIN8, stronger effect = lower value): 0.933 (inactive) | normalized growth (locus YER015W, strain faa2, stronger effect = lower value): 0.954 (inactive) | normalized growth (locus YER016W, strain bim1, stronger effect = lower value): 0.879 (active) | normalized growth (locus YER110C, stronger effect = lower value): 0.998 (inactive) | normalized growth (locus YER111C, strain swi4, stronger effect = lower value): 0.928 (inactive) | normalized growth (locus YER155C, strain BEM2 (second series), stronger effect = lower value): 0.777 (active) | normalized growth (locus YER155C, strain BEM2, stronger effect = lower value): 0.873 (active) | normalized growth (locus YER167W, strain BCK2, stronger effect = lower value): 0.909 (inactive) | normalized growth (locus YFR010W, strain ubp6, stronger effect = lower value): 0.992 (inactive) | normalized growth (locus YGL078C, strain dbp3, stronger effect = lower value): 0.984 (inactive) | normalized growth (locus YGL086W, strain mad1, stronger effect = lower value): 0.873 (active) | normalized growth (locus YGL167C, strain pmr1, stronger effect = lower value): 0.928 (inactive) | normalized growth (locus YGL173C, strain kem1, stronger effect = lower value): 0.887 (active) | normalized growth (locus YGL227W, strain vid30, stronger effect = lower value): 0.949 (inactive) | normalized growth (locus YGL240W, strain doc1, stronger effect = lower value): 0.928 (inactive) | normalized growth (locus YGL248W, strain PDE1, stronger effect = lower value): 0.916 (inactive) | normalized growth (locus YGL253W, strain hxk2, stronger effect = lower value): 0.872 (active) | normalized growth (locus YGR135W, strain pre9, stronger effect = lower value): 0.969 (inactive) | normalized growth (locus YGR229C, strain SMI1, stronger effect = lower value): 0.821 (inactive) | normalized growth (locus YGR252W, strain gcn5, stronger effect = lower value): 0.872 (inactive) | normalized growth (locus YHR013C, strain ard1, stronger effect = lower value): 1.02 (inactive) | normalized growth (locus YHR027C, strain rpn1, stronger effect = lower value): 0.967 (inactive) | normalized growth (locus YHR030C, strain SLT2, stronger effect = lower value): 0.889 (active) and 0.906 (inactive) | normalized growth (locus YHR079C, strain IRE1 (second series), stronger effect = lower value): 0.981 (inactive) | normalized growth (locus YHR079C, strain IRE1, stronger effect = lower value): 0.896 (inactive) | normalized growth (locus YHR094C, strain hxt1, stronger effect = lower value): 0.982 (inactive) | normalized growth (locus YHR129C, strain ARP1, stronger effect = lower value): 0.943 (inactive) | normalized growth (locus YHR142W, strain chs7, stronger effect = lower value): 0.737 (active) | normalized growth (locus YHR200W, strain rpn10, stronger effect = lower value): 0.943 (inactive) | normalized growth (locus YIL066C, strain RNR3, stronger effect = lower value): 0.878 (inactive) | normalized growth (locus YIL073C, strain SPO22, stronger effect = lower value): 0.807 (inactive) | normalized growth (locus YIL125W, strain kgd1, stronger effect = lower value): 0.975 (inactive) | normalized growth (locus YIR030C, strain dcg1, stronger effect = lower value): 0.991 (inactive) | normalized growth (locus YJL092W, strain hpr5, stronger effect = lower value): 0.929 (inactive) | normalized growth (locus YJL095W, strain BCK1 (second series), stronger effect = lower value): 0.77 (active) | normalized growth (locus YJL095W, strain BCK1, stronger effect = lower value): 0.724 (active) and 0.95 (inactive) | normalized growth (locus YJL115W, strain asf1, stronger effect = lower value): 0.945 (inactive) | normalized growth (locus YJL129C, strain trk1, stronger effect = lower value): 0.781 (active) | normalized growth (locus YJL134W, strain LCB3, stronger effect = lower value): 0.978 (inactive) | normalized growth (locus YJL154C, strain vps35, stronger effect = lower value): 0.943 (inactive) | normalized growth (locus YJL164C, strain tpk1, stronger effect = lower value): 0.893 (active) | normalized growth (locus YJL166W, strain qcr8, stronger effect = lower value): 0.865 (active) | normalized growth (locus YJL168C, strain set2, stronger effect = lower value): 0.983 (inactive) | normalized growth (locus YJL187C, strain SWE1 (second series), stronger effect = lower value): 0.951 (inactive) | normalized growth (locus YJL187C, strain SWE1, stronger effect = lower value): 0.907 (active) | normalized growth (locus YJR043C, strain POL32, stronger effect = lower value): 0.928 (inactive)
